Tg IFNy HTS: blocks Toxoplasma gondii growth in the presence of IFN-gamma | activity change, negative = inhibition, % (no concentration beside the values) | 3.8% of 69,000 active | Toxoplasma gondii growth in IFN-gamma-treated host cells; hits give low values; in the data active = activity change below about -70%, passing the limit was not always enough;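 also: host cells are HeLa cells infected with Toxoplasma gondii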
Numbers stand for hits; – = inactive; ! = repeats disagree. Only a selection was taken, and hits are over-represented in it overall.

SMILES	Tg IFNy HTS
CCCCOC(=O)c1ccc(NC(=O)c2cc3cccnc3n(Cc3ccccc3F)c2=O)cc1	–
CN1C[C@H](COCc2ccccn2)[C@]2(CCN(C(=O)N(C)C)C2)C1	–
Cc1cccc(CN2C(=O)C[C@H]3[C@H]2CCN3Cc2cccs2)n1	-93
Cc1ccc(C)c(NC(=O)c2c(O)c3cccnc3n(Cc3ccccc3)c2=O)c1	–
Fc1cnc(N2CCC3(CC2)CNCc2ccccc23)nc1	-84
O=C(Nc1ccc(Cl)cc1)c1cc2cccnc2n(Cc2ccccc2F)c1=O	–
COCCN1CCO[C@H]2CN(C(=O)Cc3ccccn3)CC[C@@H]2C1	–
CNC(=O)[C@H]1CC2CN(c3cc(OC)ncn3)CC2N1C(C)C (stereo partly drawn)	–
c1cnc2c(c1)CN(Cc1ccoc1)CCN2CC1CC1	–
CCN1C[C@H]2[C@@H](OC)CCN(C(=O)c3ncccn3)[C@H]2C1	–
CN1C(=O)COc2c(C(=O)NC3CN4CCC3CC4)cc(Cl)cc21 (stereo not drawn)	–
Cc1c(C(=O)c2cccc3ccccc23)c2cccc3c2n1[C@H](CN1CCOCC1)CO3	-90.1
CC(C)=CCC[C@]1(C)C=Cc2c(O)c3c(c(CC=C(C)C)c2O1)O[C@]12C(=C[C@@H]4C[C@H]1C(C)(C)O[C@@]2(CC=C(C)C(=O)O)C4=O)C3=O	-85.0
Fc1cnc(N2CCN(CC3CC3)c3ncccc3C2)nc1	–
Cc1ccc(N2CCC3(CC2)C(=O)N(C)CCN3C)nn1	–
CCN1C[C@H]2[C@H](OC)CCN(C(=O)Cc3cccc(OC)c3)[C@H]2C1	–
COc1ncccc1CN1CC[C@@H]2OCC[C@]2(C(=O)N(C)C)C1	–
O=C(NCc1ccc(Cl)cc1)c1c(O)c2cccnc2n(Cc2ccccc2)c1=O	-98
O=C(NCC1CC1)c1c(O)c2cccnc2n(Cc2ccccc2)c1=O	-92
O=C(Nc1ccncc1)C(=O)c1cn(Cc2ccc(Cl)cc2)c2ccccc12	-78
CCc1ccc(CN2C[C@H](OC)[C@@H]3COC[C@@H]32)o1	–
COc1ccc(C(=O)c2c(C)n(CCN3CCOCC3)c3cc(I)ccc23)cc1	–
CC(=O)O[C@@]12CO[C@@H]1C[C@H](O)[C@@]1(C)C(=O)[C@H](O)C3=C(C)[C@@H](O)C[C@@](O)([C@@H](OC(=O)c4ccccc4)[C@H]21)C3(C)C	-75.7!
O=C(C[C@@H]1COC[C@H]2CNC[C@@H]21)NCCc1ccncc1	–
O=Cc1cn(Cc2ccc(F)cc2)c2ccccc12	–
SMILES	Tg IFNy HTS
Cc1cnc(N2CCN3C[C@H](Oc4cncnc4)C[C@@H]3C2)nc1	–
COc1cc(C(=O)N[C@H]2c3ccccc3[C@@H]3CNC[C@H]32)ccn1	–
Cc1cnc(N2CCC[C@H]3CN(CC(=O)N(C)C)C[C@H]32)nc1	–
COc1ccc(CN2C3CCC2CC(O)(Cn2ccc4ncccc42)C3)cc1OC (stereo not drawn)	–
Cn1cc(N2CCC3(CCN(Cc4ccncc4)C3)C2=O)cn1 (stereo not drawn)	–
c1cncc(OCC23CCCOC2CCN(Cc2ccoc2)C3)c1 (stereo not drawn)	–
O=C(NCc1ccco1)c1cc2cccnc2n(Cc2ccc(F)cc2)c1=O	-95
O=C(c1ccco1)N1C2CCC1CNC2	–
Cc1nocc1C(=O)N1CCC2(CC1)COCCN2CCN(C)C	–
C=CCOC[C@@H]1CC[C@H]2[C@H](CCN2CC2CC2)O1	–
COCCNC(=O)c1cc2cccnc2n(Cc2ccccc2)c1=O	–
O=C(CCC1C(=O)NC(=O)NC1=O)Nc1ccc(Oc2ccc(F)cc2)cc1	–
CC(C)CCCC1(C)C=Cc2c(O)c3c(c(CCC(C)C)c2O1)OC12C(CC4CC1C(C)(C)OC2(CCC(C)C(=O)O)C4O)C3=O (stereo not drawn)	–
